# In ChEMBL document CHEMBL3988442, “University of Dundee, Small-Polar-MMV Screening Library” (2021):
# For some of these results: Measured potencies and affinities stand elsewhere.
# What was measured:
# Set-up in all cases: scale not given: direction of the effect not stated beside the values
# [1] = biological target: Protein translocase subunit SecA (Escherichia coli (strain K12)) (UniProt P10408); assay: Assay to Identify E. coli SecA ATPase Inhibitors; format: functional; details: 30 µM
# [2] = biological target: T1, Ubiquitin-activating enzyme e1, putative (Leishmania donovani (strain BPK282A1)) (UniProt E9BSI1); assay: Leishmania donovani Ubiquitin Activating Enzyme (LdE1); format: functional; details: 30 µM
# T1 sequence (whole entry): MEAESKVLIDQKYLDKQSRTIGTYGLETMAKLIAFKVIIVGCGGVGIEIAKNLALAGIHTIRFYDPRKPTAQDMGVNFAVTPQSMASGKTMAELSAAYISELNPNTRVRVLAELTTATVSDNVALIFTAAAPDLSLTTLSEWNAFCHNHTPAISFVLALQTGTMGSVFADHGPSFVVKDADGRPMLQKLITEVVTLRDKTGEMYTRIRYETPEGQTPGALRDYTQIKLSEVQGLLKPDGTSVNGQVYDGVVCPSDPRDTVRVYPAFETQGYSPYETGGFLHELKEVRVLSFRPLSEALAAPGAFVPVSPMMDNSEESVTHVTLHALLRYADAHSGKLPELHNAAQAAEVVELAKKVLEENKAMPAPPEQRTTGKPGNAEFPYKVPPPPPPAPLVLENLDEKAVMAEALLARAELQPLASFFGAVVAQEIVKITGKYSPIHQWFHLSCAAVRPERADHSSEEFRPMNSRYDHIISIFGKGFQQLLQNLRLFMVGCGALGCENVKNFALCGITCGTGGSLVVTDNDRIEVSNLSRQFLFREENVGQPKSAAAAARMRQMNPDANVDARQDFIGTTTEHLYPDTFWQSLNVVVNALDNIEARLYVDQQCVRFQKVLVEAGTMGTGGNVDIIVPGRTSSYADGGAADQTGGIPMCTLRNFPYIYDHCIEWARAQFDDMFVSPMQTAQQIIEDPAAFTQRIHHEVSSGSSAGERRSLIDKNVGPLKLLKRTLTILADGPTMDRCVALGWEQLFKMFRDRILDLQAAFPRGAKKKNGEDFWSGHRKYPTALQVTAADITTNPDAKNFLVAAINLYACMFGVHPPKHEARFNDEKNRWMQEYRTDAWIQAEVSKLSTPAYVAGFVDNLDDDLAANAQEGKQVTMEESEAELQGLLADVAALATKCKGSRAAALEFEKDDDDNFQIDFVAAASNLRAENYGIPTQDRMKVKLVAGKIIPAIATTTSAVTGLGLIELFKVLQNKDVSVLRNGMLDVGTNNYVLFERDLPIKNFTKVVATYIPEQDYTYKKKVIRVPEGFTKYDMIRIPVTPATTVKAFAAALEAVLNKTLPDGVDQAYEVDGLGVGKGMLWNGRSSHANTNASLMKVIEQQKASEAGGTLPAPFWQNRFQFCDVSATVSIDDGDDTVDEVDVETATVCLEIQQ
# [3] = biological target: AMP-activated protein kinase, AMPK (Homo sapiens) (UniProt P54646+O43741+P54619+Q9UGJ0+Q9Y478+Q13131+Q9UGI9); assay: AMP-dependent Kinase enzyme assay. An in vitro enzyme assay that detects ADP turnover that is directly proportional to AMPK activity. This uses naive AMPK that is activated during the assay with MK-8722; format: functional; details: 30 µM
# [4] = biological target: Sialic acid-binding Ig-like lectin 9 (Homo sapiens) (UniProt Q9Y336); assay: Hs-Siglec9 ALPHAscreen SOP 20170721; details: 10 µM
# Chain of Sialic acid-binding Ig-like lectin 9 (Homo sapiens) (Q9Y336 whole entry): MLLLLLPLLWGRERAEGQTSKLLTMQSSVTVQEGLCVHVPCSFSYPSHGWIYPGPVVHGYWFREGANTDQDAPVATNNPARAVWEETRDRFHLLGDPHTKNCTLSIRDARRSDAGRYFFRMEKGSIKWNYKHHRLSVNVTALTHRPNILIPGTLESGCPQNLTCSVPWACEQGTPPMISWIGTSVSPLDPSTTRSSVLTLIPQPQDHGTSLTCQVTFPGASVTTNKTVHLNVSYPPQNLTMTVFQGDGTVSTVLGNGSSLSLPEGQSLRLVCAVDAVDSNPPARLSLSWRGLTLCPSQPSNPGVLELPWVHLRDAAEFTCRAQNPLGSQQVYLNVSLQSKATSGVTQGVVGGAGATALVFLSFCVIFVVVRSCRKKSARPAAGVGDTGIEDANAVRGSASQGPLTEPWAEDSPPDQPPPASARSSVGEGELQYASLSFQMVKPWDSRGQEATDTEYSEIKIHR
# Trypanosoma cruzi = assay: Trypanosoma cruzi phosphomannomutase and mannose-1-phosphate guanylyltransferase assay; format: functional; details: 10 µM
# [5] = biological target: T2, Arginase-2, mitochondrial (Homo sapiens) (UniProt P78540); assay: in vitro enzyme assay to detect the production of urea directly proportional to the activity of Arginase II; format: functional; details: 33.3 µM; also: in the data most compounds retested in dose-response had high values
# T2 sequence (whole entry): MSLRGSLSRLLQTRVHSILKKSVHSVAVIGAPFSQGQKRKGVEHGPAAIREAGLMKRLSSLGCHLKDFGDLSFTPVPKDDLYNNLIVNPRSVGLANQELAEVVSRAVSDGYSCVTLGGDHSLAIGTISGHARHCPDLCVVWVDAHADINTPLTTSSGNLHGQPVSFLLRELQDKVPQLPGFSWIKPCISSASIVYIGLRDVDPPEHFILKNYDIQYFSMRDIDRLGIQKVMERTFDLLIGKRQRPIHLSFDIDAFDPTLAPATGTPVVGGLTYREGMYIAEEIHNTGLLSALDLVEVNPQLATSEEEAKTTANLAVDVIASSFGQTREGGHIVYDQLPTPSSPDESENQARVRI
# [6] = biological target: T3, Proteasome subunit beta (Trypanosoma cruzi) (UniProt O96673); assay: Trypanosoma cruzi proteasome chymotrypsin-like activity (TcProtChymo) assay.; also: in the data most compounds retested in dose-response had high values; format: functional; details: 9.37 µM
# T3 sequence (whole entry): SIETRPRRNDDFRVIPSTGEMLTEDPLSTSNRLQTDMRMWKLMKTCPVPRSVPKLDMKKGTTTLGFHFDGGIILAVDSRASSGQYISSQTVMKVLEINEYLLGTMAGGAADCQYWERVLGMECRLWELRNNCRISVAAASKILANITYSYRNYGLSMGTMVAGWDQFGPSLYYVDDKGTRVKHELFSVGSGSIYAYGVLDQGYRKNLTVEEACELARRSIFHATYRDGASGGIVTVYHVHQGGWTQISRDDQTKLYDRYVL
# Homo sapiens = organism: Homo sapiens; assay: To identify inhibition of the IFN signalling (Jak-Stat) pathway via expression of an eGFP reporter gene under the control of an IFN-stimulated response element (ISRE) containing MxA promoter.; format: functional; details: 30 µM
# [7] = biological target: T4, Tyrosyl-tRNA synthetase, putative (Trypanosoma cruzi (strain CL Brener)) (UniProt Q4DSP6); assay: Trypanosoma cruzi tyrosyl tRNA synthetase (TcYRS) _High Tyrosine SOP; format: functional; details: 30 µM; also: in the data most compounds retested in dose-response had high values
# T4 sequence (whole entry): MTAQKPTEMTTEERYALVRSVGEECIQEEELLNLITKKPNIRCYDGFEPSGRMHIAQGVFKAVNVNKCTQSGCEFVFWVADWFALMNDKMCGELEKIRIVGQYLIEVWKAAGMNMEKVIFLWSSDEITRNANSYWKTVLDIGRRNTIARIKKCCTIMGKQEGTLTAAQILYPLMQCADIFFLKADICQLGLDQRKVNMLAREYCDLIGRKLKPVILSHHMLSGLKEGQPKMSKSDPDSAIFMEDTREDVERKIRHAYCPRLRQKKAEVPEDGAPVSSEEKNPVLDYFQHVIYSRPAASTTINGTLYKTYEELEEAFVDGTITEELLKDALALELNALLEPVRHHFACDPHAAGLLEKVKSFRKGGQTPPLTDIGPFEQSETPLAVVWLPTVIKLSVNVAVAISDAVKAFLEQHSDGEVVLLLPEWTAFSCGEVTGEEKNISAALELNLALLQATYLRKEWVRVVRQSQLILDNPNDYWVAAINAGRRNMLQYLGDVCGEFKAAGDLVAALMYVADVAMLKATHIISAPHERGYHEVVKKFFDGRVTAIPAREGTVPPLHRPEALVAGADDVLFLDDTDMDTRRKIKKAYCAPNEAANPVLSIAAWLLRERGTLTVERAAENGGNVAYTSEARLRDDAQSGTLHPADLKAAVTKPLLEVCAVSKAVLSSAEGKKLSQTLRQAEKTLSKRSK
# [8] = biological target: T4, Tyrosyl-tRNA synthetase, putative (Trypanosoma cruzi (strain CL Brener)); assay: Trypanosoma cruzi tyrosyl tRNA synthetase (TcYRS) SOP; format: functional; details: 30 µM
# [9] = biological target: Chromo domain-containing protein 1 (Saccharomyces cerevisiae (strain ATCC 204508 / S288c) (Baker's yeast)) (UniProt P32657); assay: ScCHD-1 Enzyme Inhibition Assay; format: functional; details: 30 µM; also: in the data most compounds retested in dose-response had high values
# Chain of Chromo domain-containing protein 1 (Saccharomyces cerevisiae (strain ATCC 204508 / S288c) (Baker's yeast)) (P32657 whole entry, the tested form may be a part): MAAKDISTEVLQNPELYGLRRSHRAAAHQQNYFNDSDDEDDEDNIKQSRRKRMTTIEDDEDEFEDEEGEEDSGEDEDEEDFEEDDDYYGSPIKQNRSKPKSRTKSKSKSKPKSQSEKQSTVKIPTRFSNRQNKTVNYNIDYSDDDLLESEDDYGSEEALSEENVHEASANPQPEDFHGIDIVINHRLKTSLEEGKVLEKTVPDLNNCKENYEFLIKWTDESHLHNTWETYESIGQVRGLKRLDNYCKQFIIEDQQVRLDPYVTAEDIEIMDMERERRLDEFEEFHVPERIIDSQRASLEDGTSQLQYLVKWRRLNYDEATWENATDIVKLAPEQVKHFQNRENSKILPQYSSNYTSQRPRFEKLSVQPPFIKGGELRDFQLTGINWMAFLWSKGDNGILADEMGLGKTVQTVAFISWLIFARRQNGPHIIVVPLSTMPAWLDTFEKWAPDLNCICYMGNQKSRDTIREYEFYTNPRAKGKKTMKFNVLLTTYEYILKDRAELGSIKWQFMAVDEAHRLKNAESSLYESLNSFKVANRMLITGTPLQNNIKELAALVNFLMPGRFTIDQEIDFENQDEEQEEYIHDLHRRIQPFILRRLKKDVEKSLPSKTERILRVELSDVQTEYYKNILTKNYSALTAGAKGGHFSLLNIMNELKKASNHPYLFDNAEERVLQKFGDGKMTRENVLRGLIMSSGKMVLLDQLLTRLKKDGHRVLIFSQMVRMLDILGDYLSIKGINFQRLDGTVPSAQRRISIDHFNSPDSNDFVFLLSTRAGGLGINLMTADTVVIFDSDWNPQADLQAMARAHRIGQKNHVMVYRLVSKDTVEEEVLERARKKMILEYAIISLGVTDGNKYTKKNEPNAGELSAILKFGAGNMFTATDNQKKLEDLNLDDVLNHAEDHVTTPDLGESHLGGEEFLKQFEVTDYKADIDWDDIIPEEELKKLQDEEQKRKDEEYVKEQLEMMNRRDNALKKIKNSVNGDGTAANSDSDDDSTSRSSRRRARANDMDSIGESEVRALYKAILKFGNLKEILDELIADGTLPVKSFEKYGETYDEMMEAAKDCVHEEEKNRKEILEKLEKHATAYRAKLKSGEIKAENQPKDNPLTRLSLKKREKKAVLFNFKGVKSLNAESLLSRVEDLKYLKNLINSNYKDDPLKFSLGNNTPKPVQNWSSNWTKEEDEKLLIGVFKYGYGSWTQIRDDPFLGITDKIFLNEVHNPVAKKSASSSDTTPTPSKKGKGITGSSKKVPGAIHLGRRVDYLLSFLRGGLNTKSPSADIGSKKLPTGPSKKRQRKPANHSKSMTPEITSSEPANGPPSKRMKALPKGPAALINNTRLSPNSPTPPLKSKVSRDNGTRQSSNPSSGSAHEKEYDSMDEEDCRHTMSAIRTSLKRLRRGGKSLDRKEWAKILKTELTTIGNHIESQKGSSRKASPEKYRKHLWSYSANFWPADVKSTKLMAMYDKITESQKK
# Chain of Protein translocase subunit SecA (Escherichia coli (strain K12)) (P10408 whole entry): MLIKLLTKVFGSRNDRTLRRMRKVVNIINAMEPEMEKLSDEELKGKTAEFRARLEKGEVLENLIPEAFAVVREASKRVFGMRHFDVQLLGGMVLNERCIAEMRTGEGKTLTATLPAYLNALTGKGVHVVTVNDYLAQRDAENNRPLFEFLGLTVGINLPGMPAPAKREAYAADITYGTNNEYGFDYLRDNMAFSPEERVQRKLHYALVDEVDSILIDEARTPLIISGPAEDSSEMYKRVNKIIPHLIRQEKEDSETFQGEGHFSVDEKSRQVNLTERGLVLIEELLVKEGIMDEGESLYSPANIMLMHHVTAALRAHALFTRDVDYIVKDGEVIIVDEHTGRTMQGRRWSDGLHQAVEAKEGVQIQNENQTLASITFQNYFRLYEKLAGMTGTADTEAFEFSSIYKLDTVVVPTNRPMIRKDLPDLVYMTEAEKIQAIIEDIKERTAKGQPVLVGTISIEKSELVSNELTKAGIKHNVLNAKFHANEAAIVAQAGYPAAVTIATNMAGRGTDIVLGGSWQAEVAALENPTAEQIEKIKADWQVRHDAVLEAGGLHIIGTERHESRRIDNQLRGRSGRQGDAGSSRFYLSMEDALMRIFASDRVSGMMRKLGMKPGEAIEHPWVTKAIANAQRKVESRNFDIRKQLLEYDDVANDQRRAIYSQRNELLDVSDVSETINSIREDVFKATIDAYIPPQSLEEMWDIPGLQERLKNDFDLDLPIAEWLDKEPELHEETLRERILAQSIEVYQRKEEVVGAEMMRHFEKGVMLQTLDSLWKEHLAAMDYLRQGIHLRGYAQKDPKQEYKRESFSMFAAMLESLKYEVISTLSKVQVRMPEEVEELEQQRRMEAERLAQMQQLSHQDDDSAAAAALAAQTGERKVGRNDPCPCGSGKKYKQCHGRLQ
SMILES,Percent Effect [1] [%],Percent Effect [2] [%],Percent Effect [3] [%],Percent Effect [4] [%],Percent Effect (Trypanosoma cruzi) [%],Percent Effect [5] [%],Percent Effect [6] [%],Percent Effect (Homo sapiens) [%],Percent Effect [7] [%],Percent Effect [8] [%],Percent Effect [9] [%]
CCc1noc(C)c1C(=O)N1CCCC1Cn1cc(C)cn1 (stereo unspecified),-3.44,15.8,8.82,-9.39,-10.4,0,3.64,-1.17,2.46,1.24,-10.2
Cc1ccc(C(=O)N2CCCC(NC(=O)C(C)C)C2)c(O)c1 (stereo unspecified),-4.49,16.2,-12.8,11.8,3.87,-4.41,11.9,6.82,8.37,25.9,-10.5
O=S(=O)(NC1=NCN(CCc2cccs2)CN1)c1ccc(F)cc1,1.07,4,3.26,4.09,-4.91,-7.57,14.1,-6.32,5.29,10.3,-10.7
CC(=O)Nc1ccc(-n2ccc3nc(N4CCCC4)ncc3c2=O)cc1,-3.46,-9.33,1.45,1.82,-2.36,0.88,3.14,-5.51,1.06,-7.69,3.54
O=C1NCCCCC1Sc1nnc(-c2cccnc2)n1C1CC1 (stereo unspecified),-2.96,2.74,5.81,0.732,-2.55,0,9.23,-4.55,7.53,12.5,-6.68
Cc1cnn(C2CCCN(C(=O)CCCNc3ncccn3)C2)c1 (stereo unspecified),0.326,21.6,-4.82,-6.78,-4.62,0,10.3,6.71,-13.3,16.1,-4.22
CCC(CC)c1cc(CNC(=O)N2CCOC(C)C2)on1 (stereo unspecified),-3.56,-2.7,-0.766,-6.02,-1.86,2.23,-2.66,3.72,3.23,1.24,0.0369
c1cncc(OCc2nnn3c2CN(Cc2ccsc2)CCC3)c1,-3.57,2.67,-0.385,1.61,7.72,-48.2,6.84,1.38,-3.12,-5,-5.39
Cc1nc(C)n(CC2CN(c3ncccn3)Cc3nccn3C2)n1 (stereo unspecified),-6.81,8.11,-2.43,1.67,-3.42,-2.73,6.44,2.81,2.15,11.1,-2.96
Cc1nc(C)n(CC2CCCCN2Cc2nnc(C3CC3)o2)n1 (stereo unspecified),0.312,2.6,3.13,1.14,3.37,0.712,1.69,1.94,0.971,7.32,-9.02
Cc1cc(C[C@@H]2CCC[C@H]2NCc2cc(C)c(O)c(C)c2)on1,0.891,9.46,18.3,-0.421,-9.88,-0.232,15.1,41.8,0,9.09,-12.1
